# Reference: PubChem BioAssay AID1159580 (chemical genetic matrix, 2015)
# The campaign covered roughly 5,500 compounds. About 2,000 (36%) were called active. Another 18% or so got no clear call; they are omitted. Some of the results follow. A number with no mark means an inactive call. Rule as the data show it: active = normalized growth mostly below about 0.91 (no sharp cut-off); inconclusive = no clear call, values can overlap the other calls; inactive = mostly above about 0.92.
# Experiment: chemical genetic growth profiling, strain panel (AID 1159580);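 also: tested at 20 µM; growth read once vehicle control cultures reached saturation at 30 °C; 1 = growth at the plate median or of vehicle wells; lower values mean less growth of the strain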
# Details: S. cerevisiae deletion strains, growth OD
# [1] = locus YAL013W, strain DEP1, active compounds read low
# [2] = locus YAL040C, strain CLN3, active compounds read low
# [3] = locus YCL061C, strain MRC1 (second series), active compounds read low
# [4] = locus YDR363W, strain ESC2, active compounds read low
# [5] = locus YER002W, strain NOP16, active compounds read low
# [6] = locus YGR078C, strain PAC10, active compounds read low
# [7] = locus YMR263W, strain SAP30, active compounds read low
# [8] = locus YMR307W, strain GAS1, active compounds read low
# [9] = locus YNL175C, strain NOP13, active compounds read low
# [10] = locus YNL197C, strain WHI3, active compounds read low
# [11] = locus YNL224C, strain SQS1, active compounds read low
# [12] = locus YOR083W, strain WHI5 (second series), active compounds read low
compound,measurement,setting,value
Cc1ccccc1N1CCN(S(=O)(=O)C[C@]23CCC(CC2NC(=O)[C@@H](N)CCS(C)(=O)=O)C3(C)C)CC1 (stereo partly specified),normalized growth,[1],0.995
same,normalized growth,[2],1.01
same,normalized growth,[3],1
same,normalized growth,[4],1
same,normalized growth,[5],1.04
same,normalized growth,[6],0.999
same,normalized growth,"locus YGR229C, strain SMI1, active compounds read low",1
same,normalized growth,[7],0.995
same,normalized growth,[8],0.99
same,normalized growth,[9],1.01
same,normalized growth,[10],1.01
same,normalized growth,[11],1.01
same,normalized growth,"locus YNL322C, strain KRE1, active compounds read low",0.99
same,normalized growth,[12],1.04
CCCN(CCC)C1Cc2cc(OC)c(OC)cc2C1,normalized growth,[1],0.961
same,normalized growth,[2],1.05
same,normalized growth,[3],0.988
same,normalized growth,[4],0.974
same,normalized growth,[5],1.04
same,normalized growth,[7],0.985
same,normalized growth,[8],0.995
same,normalized growth,[9],1.02
same,normalized growth,[10],0.983
same,normalized growth,[11],0.994
same,normalized growth,[12],0.995
Clc1ccc(C(Cn2ccnc2)OCc2ccsc2Cl)c(Cl)c1 (stereo unspecified),normalized growth,"locus YAL021C, strain ccr4, active compounds read low",0.0615 (active)
same,normalized growth,"locus YAL026C, strain drs2, active compounds read low",0.0595 (active)
same,normalized growth,"locus YAL030W, strain snc1, active compounds read low",0.058 (active)
same,normalized growth,"locus YBL061C, strain skt5, active compounds read low",0.0605 (active)
same,normalized growth,"locus YBR009C, strain hhf1, active compounds read low",0.0623 (active)
same,normalized growth,"locus YBR023C, strain chs3, active compounds read low",0.0625 (active)
same,normalized growth,"locus YBR171W, strain sec66, active compounds read low",0.077 (active)
same,normalized growth,"locus YBR231C, strain swc5, active compounds read low",0.0613 (active)
same,normalized growth,"locus YBR279W, strain paf1, active compounds read low",0.0605 (active)
same,normalized growth,"locus YCL011C, strain gbp2, active compounds read low",0.0554 (active)
same,normalized growth,"locus YCL016C, strain dcc1, active compounds read low",0.0612 (active)
same,normalized growth,"locus YCL061C, strain MRC1, active compounds read low",0.0623 (active)
same,normalized growth,"locus YCL069W, strain vba3, active compounds read low",0.0601 (active)
same,normalized growth,"locus YCR088W, strain abp1, active compounds read low",0.0619 (active)
same,normalized growth,"locus YDL005C, strain med2, active compounds read low",0.0727 (active)
same,normalized growth,"locus YDL040C, strain nat1, active compounds read low",0.0591 (active)
same,normalized growth,"locus YDR001C, strain nth1, active compounds read low",0.0593 (active)
same,normalized growth,"locus YDR069C, strain doa4, active compounds read low",0.0605 (active)
same,normalized growth,"locus YDR137W, strain rgp1, active compounds read low",0.0897 (active)
same,normalized growth,"locus YDR159W, strain sac3, active compounds read low",0.0897 (active)
same,normalized growth,"locus YDR195W, strain ref2",0.109 (active)
same,normalized growth,"locus YDR297W, strain sur2, active compounds read low",0.0576 (active)
same,normalized growth,"locus YDR334W, strain swr1, active compounds read low",0.0622 (active)
same,normalized growth,"locus YDR335W, strain msn5, active compounds read low",0.0604 (active)
same,normalized growth,"locus YDR392W, strain spt3, active compounds read low",0.0929 (active)
same,normalized growth,"locus YEL003W, strain gim4, active compounds read low",0.0528 (active)
same,normalized growth,"locus YEL037C, strain rad23, active compounds read low",0.0589 (active)
same,normalized growth,"locus YEL061C, strain CIN8 (second series), active compounds read low",0.0607 (active)
same,normalized growth,"locus YER015W, strain faa2, active compounds read low",0.0602 (active)
same,normalized growth,"locus YER016W, strain bim1, active compounds read low",0.0611 (active)
same,normalized growth,"locus YER111C, strain swi4, active compounds read low",0.0729 (active)
same,normalized growth,"locus YER155C, strain BEM2 (second series), active compounds read low",0.0863 (active)
same,normalized growth,"locus YFR010W, strain ubp6, active compounds read low",0.0638 (active)
same,normalized growth,"locus YGL167C, strain pmr1, active compounds read low",0.0775 (active)
same,normalized growth,"locus YGL173C, strain kem1, active compounds read low",0.0679 (active)
same,normalized growth,"locus YGL227W, strain vid30, active compounds read low",0.0627 (active)
same,normalized growth,"locus YGL240W, strain doc1, active compounds read low",0.0751 (active)
same,normalized growth,"locus YGL253W, strain hxk2, active compounds read low",0.0532 (active)
same,normalized growth,"locus YHR013C, strain ard1, active compounds read low",0.116 (active)
same,normalized growth,"locus YHR027C, strain rpn1, active compounds read low",0.0631 (active)
same,normalized growth,"locus YHR030C, strain SLT2, active compounds read low",0.1 (active)
same,normalized growth,"locus YHR079C, strain IRE1, active compounds read low",0.111 (active)
same,normalized growth,"locus YHR142W, strain chs7, active compounds read low",0.0682 (active)
same,normalized growth,"locus YJL092W, strain hpr5, active compounds read low",0.058 (active)
same,normalized growth,"locus YJL095W, strain BCK1 (second series), active compounds read low",0.0564 (active)
same,normalized growth,"locus YJL095W, strain BCK1, active compounds read low",0.131 (active)
same,normalized growth,"locus YJL115W, strain asf1, active compounds read low",0.0715 (active)
same,normalized growth,"locus YJL129C, strain trk1, active compounds read low",0.0844 (active)
same,normalized growth,"locus YJL154C, strain vps35, active compounds read low",0.0606 (active)
same,normalized growth,"locus YJL164C, strain tpk1, active compounds read low",0.0589 (active)
same,normalized growth,"locus YJL166W, strain qcr8, active compounds read low",0.0614 (active)
same,normalized growth,"locus YJL187C, strain SWE1, active compounds read low",0.058 (active)
same,normalized growth,"locus YJR066W, strain TOR1, active compounds read low",-0.00364 (active)
same,normalized growth,"locus YKL160W, strain elf1, active compounds read low",0.0664 (active)
same,normalized growth,"locus YKR026C, strain gcn3, active compounds read low",0.0641 (active)
same,normalized growth,"locus YKR091W, strain srl3, active compounds read low",0.0588 (active)
same,normalized growth,"locus YLL001W, strain dnm1, active compounds read low",0.0592 (active)
same,normalized growth,"locus YLL026W, active compounds read low",0.0585 (active)
same,normalized growth,"locus YLL041C, strain sdh2, active compounds read low",0.0592 (active)
same,normalized growth,"locus YLR027C, strain aat2, active compounds read low",0.0566 (active)
same,normalized growth,"locus YLR113W, strain HOG1, active compounds read low",0.175 (active)
same,normalized growth,"locus YLR221C, strain rsa3, active compounds read low",0.0562 (active)
same,normalized growth,"locus YLR258W, strain gsy2, active compounds read low",0.0592 (active)
same,normalized growth,"locus YLR262C, strain YPT6 (second series), active compounds read low",0.0854 (active)
same,normalized growth,"locus YLR320W, strain mms22, active compounds read low",0.083 (active)
same,normalized growth,"locus YLR342W, strain FKS1, active compounds read low",0.063 (active)
same,normalized growth,"locus YLR357W, strain rsc2, active compounds read low",0.114 (active)
same,normalized growth,"locus YLR370C, strain arc18, active compounds read low",0.0594 (active)
same,normalized growth,"locus YLR384C, strain iki3, active compounds read low",0.0608 (active)
same,normalized growth,"locus YML120C, strain ndi1, active compounds read low",0.0591 (active)
same,normalized growth,"locus YMR058W, strain fet3, active compounds read low",0.0582 (active)
same,normalized growth,"locus YMR125W, strain sto1, active compounds read low",0.0724 (active)
same,normalized growth,"locus YMR129W, active compounds read low",0.057 (active)
same,normalized growth,"locus YMR205C, strain PFK2, active compounds read low",0.0885 (active)
same,normalized growth,"locus YMR231W, strain pep5, active compounds read low",0.0835 (active)
same,normalized growth,"locus YNL071W, strain lat1, active compounds read low",0.0601 (active)
same,normalized growth,"locus YNL183C, strain NPR1, active compounds read low",-4.4e-05 (active)
same,normalized growth,"locus YNL209W, strain ssb2, active compounds read low",0.0596 (active)
same,normalized growth,"locus YNL248C, strain rpa49, active compounds read low",0.0715 (active)
same,normalized growth,"locus YNL322C, strain KRE1 (second series), active compounds read low",0.0708 (active)
same,normalized growth,"locus YNR049C, strain mso1, active compounds read low",0.0574 (active)
same,normalized growth,"locus YOR001W, strain rrp6, active compounds read low",0.0652 (active)
same,normalized growth,"locus YOR070C, strain gyp1, active compounds read low",0.0829 (active)
same,normalized growth,"locus YOR080W, strain dia2, active compounds read low",0.0656 (active)
same,normalized growth,"locus YOR083W, strain WHI5, active compounds read low",0.0618 (active)
same,normalized growth,"locus YOR106W, strain vam3, active compounds read low",0.0631 (active)
same,normalized growth,"locus YOR231W, strain MKK1, active compounds read low",0.107 (active)
same,normalized growth,"locus YOR265W, strain rbl2, active compounds read low",0.0575 (active)
same,normalized growth,"locus YOR270C, strain vph1, active compounds read low",0.0903 (active)
same,normalized growth,"locus YOR290C, strain snf2, active compounds read low",0.074 (active)
same,normalized growth,"locus YPL051W, strain arl3, active compounds read low",0.0604 (active)
same,normalized growth,"locus YPL078C, strain atp4, active compounds read low",0.0629 (active)
same,normalized growth,"locus YPL106C, strain sse1, active compounds read low",0.0945 (active)
same,normalized growth,"locus YPL240C, strain hsp82, active compounds read low",0.0568 (active)
same,normalized growth,"locus YPL256C, strain CLN2, active compounds read low",0.133 (active)
Clc1ccc(C(c2ccc(Cl)cc2)n2cc[n+](CC(OCc3ccc(Cl)cc3Cl)c3ccc(Cl)cc3Cl)c2)cc1 (stereo unspecified),normalized growth,[2],0.071 (active)
same,normalized growth,[3],0.0506 (active)
same,normalized growth,[4],0.0687 (active)
same,normalized growth,[5],1.01
same,normalized growth,[6],0.0555 (active)
same,normalized growth,"locus YJR075W, strain HOC1, active compounds read low",0.0686 (active)
same,normalized growth,[8],0.0652 (active)
same,normalized growth,[9],0.0668 (active)
same,normalized growth,[10],0.0718 (active)
same,normalized growth,[11],0.0691 (active)
same,normalized growth,[12],0.0706 (active)
